# The full list was thinned out, with hits kept by preference.
# ERK EGF inh = qHTS Assay for Inhibitors of the ERK Signaling Pathway using a Homogeneous Screening Assay; Stimulation with EGF; AID 1454, 2008; HEK293-V1b, EGF-stimulated phospho-ERK AlphaScreen; actives 0.41% (n = 130,000); Potency, µM (series often up to 11.5 µM), most hits filed as inhibitors; active means well fitted inhibition curve with a large enough effect; further: nearly all actives have a fitted effect of over 55% in size
#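 In this qHTS, HEK293 cells with stable type-1 vasopressin (V1b) receptor were exposed to compound at 37C for 30 min, stimulated 5 min with EGF at 25 nM, lysed, and probed for phospho-ERK by AlphaScreen.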
# Numbers stand for hits; n = inactive; ! = a repeat was not active.
SMILES,ERK EGF inh
COc1cccc(-c2ccc3ncnc(NC4CCNCC4)c3c2)c1,n
CN=c1scc(-c2ccccc2F)n1/N=C/c1ccc[nH]1,n
CN(Cc1ccco1)c1nc(-c2cccc(C#N)c2)nc2ccccc12,n
Nc1nc(-c2ccccc2)c(-c2ccc([N+](=O)[O-])cc2)s1,25µM
COc1ccc(-c2[nH]ncc2-c2csc(C)n2)c(O)c1,n
CN(C)CCOC(c1ccc(Cl)cc1)c1ccccn1 (stereo not drawn),n
CS(=O)(=O)c1ccc(C(O)C(CO)NC(=O)C(Cl)Cl)cc1 (stereo not drawn),n
Cc1ccc(S(=O)(=O)Nc2ccc(NC(=O)c3cccnc3)cc2)cc1,n
OCCC1CN(Cc2cccc3nccnc23)CCN1Cc1ccc(F)cc1 (stereo not drawn),n
C/C(=C\C1CCCCC1)C(NC(=O)c1cccnc1)c1ccc(-c2ccccc2)cc1 (stereo not drawn),n
N#CCCCS(=O)(=O)c1nnnn1-c1ccc(Br)cc1,n
CCCC(=O)OCC(=O)Nc1ccc(N=Nc2ccccc2)cc1,n
CC(C)(C)C1=CC=C(C(C)(C)C)C(=O)C1=O,n
CCCCC[C@H](O)/C=C/C=C/C=C/[C@@H](O)C/C=C\CCCC(=O)O,n
Cc1cccc(Nc2ccc(NCc3ccccc3)nn2)c1,n
C/C(CC(=O)NC(C)(C)C)=N\NC(N)=S,n
CC(C)C[C@@H](CC(=O)N[C@@H](CCC(=O)O)CC(=O)O)NC(=O)[C@@H]1CNCC[C@H]1NC(=O)C[C@H](CCCN)NC(=O)C[C@H](Cc1ccccc1)NC(=O)[C@@H]1CCCC[C@H]1N,n
Cc1nc2c(O)cccc2cc1CO,n
O=C(O)[C@@H](O)[C@@H](O)[C@@H](O[C@H]1O[C@@H](CO)[C@@H](O)[C@@H](O)[C@@H]1O)[C@@H](O)CO,n
Cc1ccccc1Nc1oc(-c2ccccc2)nc1CCc1ccccc1,n
O=C1/C(=C/c2ccncc2)N=C2CCCCCN12,n
O=C1NN(c2ccccc2)C(=O)/C1=C/c1ccc(Sc2ccc(Cl)cc2)o1,28µM
CO/N=C/C=C1/N(C)c2ccccc2C1(C)C,n
CCCCC[C@H](O)/C=C/C=C\C/C=C\CCCCCCC(=O)O,n
COc1ccc(NCC(=O)n2c(C)c(C)c3ccccc32)cc1OC,n
SMILES,ERK EGF inh
COC(=O)/C(C#N)=C1/C=Cc2ccccc2N1C,n
NNc1nc(-c2ccccc2)c2ccccc2n1,n
C=CCSCC(N)C(=O)O (stereo not drawn),n
Cc1ccc(SC[C@H](c2ccccc2)N2CCN(CC(C)C)CCC2=O)cc1,32µM
COC(=O)[C@@]1(Cc2ccccc2)[C@H]2c3cc(C(=O)N(C)C)n(Cc4cc(C)n(C)n4)c3C[C@H]2CN1C(=O)c1ccccc1,n
Cc1nn(CC(=O)NCc2ccccc2F)c(C)c1[N+](=O)[O-],n
CCN(CC)c1ccc(NC2CC(=O)N(CCc3ccc(OC)cc3)C2=O)cc1 (stereo not drawn),35µM
COc1ccc(Nc2ncnc3ccc([N+](=O)[O-])cc23)c(OC)c1,n
COc1ccccc1CNc1ncncc1-c1ccccc1C,n
Cc1csc2c(N3CCN(C(=S)Nc4ccc(C(F)(F)F)cc4)CC3)ncnc12,n
COCCNC(=O)C1(C)C=CCN1C(C)=O (stereo not drawn),n
CCN(CC)S(=O)(=O)c1cccc(C(=O)c2c(C)cc3ccccn23)c1,n
Cc1cnc(CNc2nc(-c3ccc4c(c3)OCO4)nc3ccccc23)cn1,n
COc1cccc([C@@H]2Oc3ccc(OC)cc3[C@H](O)[C@H]2O)c1,n
CC(=O)c1ccc(NC(=O)COC(=O)c2ccccc2N=Nc2ccc(N(C)C)cc2)cc1,n
CCOC(=O)C1CCN(c2ncnc3c2cnn3-c2ccc(OC)cc2)CC1,n
Nc1nc2ncc(=O)[nH]c2c(=O)[nH]1,n
NC(=NCCCCCCN=C(N)/N=C(\N)Nc1ccc(Cl)cc1)/N=C(\N)Nc1ccc(Cl)cc1,22µM!
CN(C)c1ccnc(Nc2ccccc2)c1C#N,n
CCCCCCN(C(=O)CCCCCN1C(=O)NC(c2ccc(-c3ccccc3)cc2)C(C(=O)OCc2ccccc2)=C1C)C(C(=O)NCCCC)c1ccc(OCC(=O)O)c(C(=O)O)c1 (stereo not drawn),n
CN(C)c1ccc(C=NC(CO)C(O)c2ccc([N+](=O)[O-])cc2)cc1 (stereo not drawn),n
CCN1CCN(C(=O)C(C)Nc2cc(Cl)c(OC)cc2OC)CC1 (stereo not drawn),n
CN(C)CCOC(c1ccccc1)c1ccccc1,14µM!
COc1cccc(/C=N/Nc2ncnc3c2ncn3Cc2ccccc2)c1O,13µM
CCOC(=O)CC(CC(C)=O)C(=O)OCC (stereo not drawn),n
SMILES,ERK EGF inh
COc1cccc(-c2ccc3ncnc(NCc4cccs4)c3c2)c1,28µM
O=[N+]([O-])c1cccc(Nc2nc(Cl)nc(Cl)n2)c1,n
CC(=O)Nc1c(O)c2ccccc2[nH]c1=O,n
O=C(Oc1cccc(Nc2ncnc3ccccc23)c1)c1cccnc1,14µM
O=C(N/N=C/c1ccc[nH]1)c1ccc(COc2cccc3cccnc23)cc1,25µM
Cc1ccnc(NC(c2cccnc2)c2ccc3cccnc3c2O)c1 (stereo not drawn),n
Cc1sc2ncnc(Nc3ccc(O)cc3)c2c1C,28µM
COc1ccc(CNc2ncnc3c2[nH]c2cc(OC)c(OC)cc23)cc1,n
CC(=C/C(=O)O)/C(=C\c1ccc(Br)o1)C(=O)O,n
O=C1C(Cl)=C(N2CCC(C(=O)O)CC2)C(=O)c2ccccc21,n
COc1ccccc1N1CCN(/N=C/C=C\c2ccccc2[N+](=O)[O-])CC1,25µM
CC/C=C\C/C=C\C/C=C\C/C=C\C/C=C\C/C=C\CCC(N)=O,n
CCOc1ccc(N(CC(=O)Nc2ccccc2C(=O)N2CCOCC2)S(=O)(=O)c2ccc(F)cc2)cc1,n
CN(C)/C=C1/C(=O)N(c2ccc([N+](=O)[O-])cc2)N=C1c1ccccc1,n
CCN(CC)Cc1ccc(NC(=O)c2sc3cc(Cl)ccc3c2Cl)cc1,28µM
Cc1cccc(-c2cc3nc(C)c(C)c(NCCCn4ccnc4)n3n2)c1,32µM
COC(=O)c1ccc(C(NC(=O)OCc2ccccc2)/C(=C/[C@@H](C)C(=O)NCc2ccc(S(C)(=O)=O)cc2)c2cccnc2)cc1 (stereo partly drawn),n
CC(C)C1N(C(=O)CN2CCCCC2)CCN1S(=O)(=O)c1ccccc1 (stereo not drawn),n
O=C(O)c1ccc(Nc2ncnc3scc(-c4ccccc4)c23)cc1,n
CCC(C(=O)OCC(=O)Nc1cc(Cl)cc(Cl)c1)c1ccccc1 (stereo not drawn),n
CN(C)CCOC(c1ccccc1)c1ccccc1 (tested in a mixture with another compound),n
CC1(C)CCC=[N+]1[O-],n
CC(NCCc1ccc(O)cc1)C(O)c1ccc(O)cc1 (stereo not drawn),n
